In PubChem BioAssay AID1490 (National Center for Advancing Translational Sciences (NCATS), 2009):
“And” between values parts separate entries of the source, which are not always exact repeats. Equal values may be shown once. Out of some 310,000 compounds screened, about 11,000 (3.5%) were called active. Roughly 4% stayed inconclusive and do not appear here. This excerpt belongs to a sample that is enriched for actives. Values without a mark were called inactive. Calls follow the shape of the dose curve; as a rule, active = well fitted inhibition curve with a large enough effect; inconclusive = small, poorly fitted or top-dose-only effect, or another doubt; inactive = no such curve, though single readings can be large or run the other way.

target: 4'-phosphopantetheinyl transferase ffp (Bacillus subtilis) (UniProt Q9F4F7); test: qHTS Assay for Inhibitors of Bacillus subtilis Sfp phosphopantetheinyl transferase (PPTase); conditions: Biochemical Sfp PPTase activity;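 also: the enzyme is Sfp with the accession as filed and its product quenches rhodamine fluorescence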;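 as to largest response in the series, negative = inhibition: 0% = enzyme reaction without inhibitor and -100% = no enzyme wells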
Summary of the method: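 Sfp 15 nM + cpd, 15 min RT; start w/ rhodamine-CoA 5 uM, BHQ-2-YbbR 12.5 uM (final); 50 mM Hepes pH 7.6, 10 mM MgCl2, 0.01% NP-40, 0.01% BSA; read 525/598 nm at 0 and 30 min.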
Potency is read from the fitted curve at half-maximal effect.

SMILES	largest response in the series, negative = inhibition	Potency
CC(C)C(N)C(=O)OCCOCn1cnc2c(=O)[nH]c(N)nc21 (stereo not given)	-9.12%	
OC(CNC1CCCC1)COc1ccc(F)cc1 (stereo not given)	1.37%	
Cc1cc(-c2ccc(S(=O)(=O)N3CCc4ccccc4C3)s2)on1	12.5%	
Cc1ccc(C(=O)N2CCC(n3nccc3NC(=O)Nc3cccc(F)c3)CC2)cn1	4.54%	
CCOC(=O)c1sc(NC(=O)c2ccncc2)nc1C	-1.23%	
Cn1ncc2c(N3CCCCC3)nc(NCCCO)nc21	14.5%	
NC(=O)CC[C@@H]1NC(=O)[C@H](CO)NC(=O)c2cc([N+](=O)[O-])cc(I)c2NCC[C@@H](C(N)=O)NC1=O	-7.09%	
Cc1ccc(C(=O)N/C(=C/c2ccco2)C(=O)NCCc2c[nH]c3ccccc23)cc1C	21.3%	
S=c1ccc2ccccc2[nH]1	-21.1%	
Cc1ccc(NC(=S)NC(=O)/C=C/c2ccc(Cl)cc2)cc1	-9.72%	
O=[N+]([O-])c1cccc(/C([O-])=C(/C(=S)Nc2ccccc2F)[n+]2ccccc2)c1		17.8 µM (active)
CC1CCN(C(=O)c2ccc3c(c2)NC(=O)CN3)CC1	6.69%	
COc1ccc(C(=O)NCc2nnc(SCC(=O)NC3=NCCS3)n2C)cc1	-3.34%	
CC(C)c1ccc(NC(=O)[C@@H](NC(=O)N2CC(=O)Nc3ccccc32)C(C)C)cc1	4.22%	
COc1cc(S(=O)(=O)Nc2ncn[nH]2)ccc1Cl	-14.8%	
COc1ccc(CNC(=O)CCN2C(=O)c3ccccc3C2=O)cc1	10.6%	
CC(=O)NC(CC(=O)Nc1nc(-c2ccccc2)c(C(C)=O)s1)c1ccccc1 (stereo not given)	2.16%	
COc1ccccc1C1CCN(C(=S)Nc2ccc(Br)cc2)CC1	16.1%	
Cc1cccc(C(=O)Nc2ccc(Oc3cnccn3)cc2)c1	11%	
CCc1ccc(OCC(O)CN2CCN(CCO)CC2)cc1 (stereo not given)	5.76%	

SMILES	largest response in the series, negative = inhibition	Potency
Fc1ccc(/C=N/Nc2nc(-c3cccnc3)nc3ccccc23)cc1		31.6 µM (active)
Fc1ccc(-c2ccc(NCCN3CCOCC3)nn2)cc1	19.2%	
Cc1ccc(C(=O)NC23CC4CC(CC(C4)C2)C3)c(Cl)c1	2.46%	
CC1CC(C)CN(CCCNC(=O)Cn2ncc3c([nH]c4ccccc43)c2=O)C1 (stereo not given)	5.5%	
CCc1c(C)[nH]c(=S)c(C#N)c1C		12.6 µM (active)
CCn1c(SCC(=O)Nc2nccs2)nnc1-c1ccncc1	2.26%	
Cc1cccc(C)c1NC(=S)N1CCCCCC1	11.7%	
CSc1ccccc1N1CCN(CCCCCC(=O)NC2CCCc3ccccc32)CC1 (stereo not given)	-7.93%	
CCOc1ccc(C2C3=C(CCCC3=O)N(CC(=O)O)C3=C2C(=O)CCC3)cc1	-3.36%	
O=[N+]([O-])c1ccc(N=Cc2c(O)ccc3ccccc23)cc1	-6.3%	
CCC(=O)NC(=S)Nc1ccc(NC(=O)c2ccco2)c(Cl)c1		39.8 µM (active)
CCC(NC(=O)c1ccccc1NC(=O)c1ccccc1)C(=O)NNC(=O)CSc1nc2ccccc2o1 (stereo not given)	-1.67%	
O=c1c(O)c(Br)ccc2c(Br)c(O)c(O)c(O)c12		44.7 µM (active)
O=C(N/N=C/C=C/c1ccco1)c1cccs1		10 µM (active)
OCC(CO)NC1C[C@](O)(CO)[C@@H](O)[C@H](O)[C@H]1O (stereo not given in full)	7.78%	
COc1ccc(NC(=S)Nc2ccc(S(N)(=O)=O)cc2)c(C)c1		50.1 µM (active)
Fc1ccc(Nc2nnns2)cc1		8.91 µM (active)
O=S(=O)(NCCNS(=O)(=O)c1ccccc1)c1ccccc1	14.7%	
CC(=O)c1ccc(N2CCN(C(=O)C3CCN(S(=O)(=O)c4ccc5c(c4)CC(C)N5C(=O)C4CC4)CC3)CC2)cc1 (stereo not given)	-0.0372%	
COc1ccc(NC(=O)c2cccc(Cl)c2)c[n+]1[O-]	-0.333%	

SMILES	largest response in the series, negative = inhibition	Potency
OCCC(O)CO (stereo not given)	-2.96% and -0.468% and 9.51%	
COc1ccc(-c2c(C#Cc3ccccc3)c3ccccc3n2C)cc1	-20.7%	
O=C(NCC1CC1)C1(C(F)(F)F)C/C(=C\CCO)CCCO1 (stereo not given)	1.74%	
CCn1c(SCC(=O)Nc2cc(C)c(Cl)cc2OC)nnc1-c1ccco1	2.43%	
FC(F)(F)C1CCCN(c2nsc3ccccc23)C1 (stereo not given)		15.8 µM (active)
CCn1c(CNc2ccc(OC)cc2)nnc1SCC(=O)c1ccc(OC)cc1		28.2 µM (active)
Cc1ccc(C(=O)NNC(=O)c2cc3cc4ccccc4nc3s2)cc1	-2.23%	
Cc1ccc(NS(=O)(=O)c2cn(C)c(=O)n(C)c2=O)c(C)c1	8.01%	
CCc1ccc(-n2c(=S)sc3c(=O)n(-c4ccccc4OC)c(=S)[nH]c32)cc1	-10.9%	
CC(NC(=O)Nc1cccc([N+](=O)[O-])c1)c1ccc2c(c1)OCO2 (stereo not given)	-3.6%	
CCCNC(=O)CCc1c(C)nc2c(c(C)nn2-c2ccc(C)cc2)c1C	20.1%	
Cc1c(Cl)c([N+](=O)[O-])nn1CC(=O)NCCCN1CCOCC1	1.31%	
O=C(Nc1ccc(S(=O)(=O)Nc2nccs2)cc1)c1cccc(S(=O)(=O)N2CCOCC2)c1	10%	
FC(F)(F)c1cccc(Nc2ncnc3ccccc23)c1	5.92%	
CCC(C(=O)OC)n1cnc2scc(-c3ccc(C)cc3)c2c1=O (stereo not given)	6.01%	
Cc1nc(COc2cc3oc(=O)cc(C)c3cc2Cl)cs1	-11.1%	
O=C(CSCC(=O)Nc1cccc([N+](=O)[O-])c1)Nc1ccccc1	7.95%	
Cc1cc(SCc2c(F)cccc2Cl)nc(=O)[nH]1	1.28%	
O=C1C=CC(=O)N1c1ccc(N2CCCCC2)cc1		7.08 µM (active)
COc1cc(/C=N/NC(=O)c2cccnc2)ccc1OC(=O)c1cccc(Br)c1	9.75%	
